Assay results from PubChem BioAssay.
Activity calls are given as the source filed them.

Key:
Albumin (Bos taurus) = Albumin (Bos taurus) (UniProt P02769); experiment: compounds binding labelled BSA control protein – biochemical, small-molecule microarray, Alexa647 label, 635/667 nm fluorescence, artefact control for SMM control protein annotation, profiling panel (AID 1118); conditions: BSA-A647 binding, fluorescence 635 nm, higher = more signal;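 further: score merges 667 nm emission intensity and signal-to-noise per printed compound spot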
[1] = probe aXIP binding to arrayed compounds – biochemical, NeuroSMM set, 635/667 nm fluorescence, primary screen (AID 1119); conditions: small-molecule microarray, higher = more signal, called active from +8 up or from −8 down;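 further: probe is the protein aXip251-270 applied at 1 µg/mL to compound-printed slides; binding of probe to printed compounds measured as 667 nm fluorescence plus signal to noise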
[2] = probe aNOTCH3 binding on compound microarray – biochemical, small-molecule microarray, 635/667 nm fluorescence, primary screen (AID 1120); conditions: higher = more signal;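 further: probe is a biotin-tagged antibody raised against NOTCH3 rather than NOTCH3 protein; score merges spot fluorescence near 667 nm with spot signal to noise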
[3] = probe aNOTCH2 binding on compound microarray – biochemical, small-molecule microarray, 635/667 nm fluorescence, primary screen (AID 1121); conditions: higher = more signal;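 further: score merges feature fluorescence read at 667 nm with its signal to noise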
[4] = target: Carbonic anhydrase 2 (Homo sapiens) (UniProt P00918); experiment: compounds binding carbonic anhydrase 2 – biochemical, small-molecule microarray, Alexa647-labelled CAII, profiling panel (AID 1122); conditions: CAII-A647 binding fluorescence, higher = more signal
[5] = COS7 lysate on small-molecule microarray, probe aHis, 635 nm (AID 1123); conditions: COS7 cell lysate, fluorescence, higher = more signal;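 further: z-score combines 667nm fluorescence intensity with signal-to-noise per printed compound spot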
[6] = probe aLAP1 signal on lysate-treated microarray – cell lysate, small-molecule microarray, COS7 lysate, primary screen (AID 1124); conditions: probe aLAP1, fluorescence, higher = more signal;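 further: lysate comes from COS7 cells expressing LAP1 and is applied at 0.3 µg/mL; score merges spot fluorescence near 667 nm with signal-to-noise over triplicate slides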
Sam68 (KHDRBS1) = experiment: compounds binding KHDRBS1 protein – biochemical, small-molecule microarray, 635 nm fluorescence, primary screen (AID 1125); conditions: higher = more signal;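 further: score merges 667 nm channel intensity with signal to noise over triplicate slides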
[7] = tested on: Chordin-like protein 2 (CHRDL2); experiment: compounds binding chordin-like 2 – biochemical, small-molecule microarray, 635 nm fluorescence, primary screen (AID 1126); conditions: fluorescence 635 nm, higher = more signal;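 further: printed compound slides probed with Chrdl2 protein at 4 µg/mL for 1 h at 4 C; score merges 667 nm emission intensity with signal to noise over three replicate slides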
[8] = target: Concanavalin-A (Canavalia ensiformis) (UniProt P02866); experiment: compounds binding concanavalin A lectin – biochemical, small-molecule microarray, Alexa647 label, 635 nm, artefact control for SMM control protein annotation, primary screen (AID 1127); conditions: ConA-A647 binding fluorescence, higher = more signal;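 further: z combines 667 nm emission intensity with signal-to-noise across three replicate slides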
[9] = compounds binding Alexa647 anti-His antibody – biochemical, small-molecule microarray, 635 nm fluorescence, artefact control for SMM control protein annotation, primary screen (AID 1128); conditions: higher = more signal;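 further: score merges feature fluorescence with signal-to-noise for each printed compound spot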
[10] = tested on: Human papillomavirus type 1a E7 protein (residues 1-88); experiment: HPV1a E7 small-molecule binders, primary screen, biochemical, small-molecule microarray, residues 1-88, 635 nm (AID 1129); conditions: small-molecule microarray binding, fluorescence 635 nm; higher = more signal
[11] = target: Focal adhesion kinase 1 (Homo sapiens) (UniProt Q05397); experiment: PTK2 protein binding on printed compound slides – biochemical, small-molecule microarray, 635/667 nm fluorescence, BSA, DTT, primary screen (AID 1130); conditions: 635 nm fluorescence, higher = more signal;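 further: composite of spot emission at 667 nm and signal to noise over triplicate slides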
[12] = tested on: Fibrinogen (Alexa647-labelled); experiment: Alexa647-fibrinogen binding to printed small molecules – biochemical, small-molecule microarray, 635/667 nm fluorescence, artefact control for SMM control-protein annotation, profiling panel (AID 1131); conditions: fibrinogen-A647 binding fluorescence, higher = more signal;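 further: z-score merges 667 nm fluorescence with per-spot signal-to-noise over triplicate slides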
[13] = target: Follistatin (Homo sapiens) (UniProt P19883); experiment: FST protein binding to printed compounds – biochemical, small-molecule microarray, 635/667 nm fluorescence, primary screen (AID 1132); conditions: 635 nm fluorescence, higher = more signal
[14] = target: Fibroblast growth factor 2 (Homo sapiens) (UniProt P09038); experiment: basic fibroblast growth factor binding to printed compounds – biochemical, small-molecule microarray, 635/667 nm fluorescence, primary screen (AID 1133); conditions: FGF2, fluorescence 635/667, higher = more signal
[15] = JC-1 mitochondrial potential readout, lung cancer cells – cell-based, A549, JC-1 fluorescence, basal, 24 h, 100 nL, profiling panel (AID 1138); conditions: higher = more signal;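 further: A549 lung adenocarcinoma cells under basal conditions with no added stimulus; test concentration not given here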
Lefty1 = Lefty1 protein binding to printed compounds – biochemical, small-molecule microarray, 635/667 nm fluorescence, primary screen (AID 1139); conditions: fluorescence 635/667, higher = more signal
[16] = tested on: wheat germ agglutinin (Triticum aestivum), Alexa647-labelled; experiment: Alexa647-WGA lectin binding to printed small molecules – biochemical, small-molecule microarray, 635/667 nm fluorescence, artefact control for SMM control-protein annotation, profiling panel (AID 1140); conditions: WGA-A647 binding, 635 nm fluorescence, higher = more signal;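 further: score merges 667 nm feature emission with signal to noise over triplicate slides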
[17] = target: Luciferin 4-monooxygenase (Photinus pyralis) (UniProt P08659); experiment: inhibition of purified Photinus pyralis luciferase – biochemical, luminescence, purified enzyme, 2006 set, primary screen (AID 1141); conditions: purified firefly luciferase, SteadyGlo luminescence, 30 min; higher = more signal, called active from +8 up or from −8 down;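 further: cell-free assay with purified firefly luciferase at 100 ng per well in PBS; test concentration not given here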
Chain of Luciferin 4-monooxygenase (Photinus pyralis) (P08659 whole entry, looked up): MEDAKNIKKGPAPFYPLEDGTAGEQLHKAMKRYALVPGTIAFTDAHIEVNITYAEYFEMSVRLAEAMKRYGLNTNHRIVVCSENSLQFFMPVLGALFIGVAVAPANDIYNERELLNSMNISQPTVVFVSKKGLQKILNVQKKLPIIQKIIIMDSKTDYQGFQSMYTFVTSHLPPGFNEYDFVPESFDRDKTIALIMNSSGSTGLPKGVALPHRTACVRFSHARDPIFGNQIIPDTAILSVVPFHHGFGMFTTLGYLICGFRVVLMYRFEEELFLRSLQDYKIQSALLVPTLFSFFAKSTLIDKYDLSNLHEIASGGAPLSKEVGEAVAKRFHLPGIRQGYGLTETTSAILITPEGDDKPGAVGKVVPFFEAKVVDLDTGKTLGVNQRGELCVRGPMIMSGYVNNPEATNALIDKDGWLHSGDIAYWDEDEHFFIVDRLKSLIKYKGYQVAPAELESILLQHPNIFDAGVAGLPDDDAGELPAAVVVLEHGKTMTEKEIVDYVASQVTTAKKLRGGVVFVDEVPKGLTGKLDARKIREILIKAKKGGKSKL

Chain of Concanavalin-A (Canavalia ensiformis) (P02866 whole entry, looked up): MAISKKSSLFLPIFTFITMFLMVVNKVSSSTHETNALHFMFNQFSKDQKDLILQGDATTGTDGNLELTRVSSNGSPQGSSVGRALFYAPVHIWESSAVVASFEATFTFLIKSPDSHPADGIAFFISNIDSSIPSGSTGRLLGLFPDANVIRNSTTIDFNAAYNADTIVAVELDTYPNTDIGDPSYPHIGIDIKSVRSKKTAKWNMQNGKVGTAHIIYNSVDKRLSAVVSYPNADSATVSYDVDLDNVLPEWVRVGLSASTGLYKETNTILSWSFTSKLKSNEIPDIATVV
Chain of Albumin (Bos taurus) (P02769 whole entry, looked up): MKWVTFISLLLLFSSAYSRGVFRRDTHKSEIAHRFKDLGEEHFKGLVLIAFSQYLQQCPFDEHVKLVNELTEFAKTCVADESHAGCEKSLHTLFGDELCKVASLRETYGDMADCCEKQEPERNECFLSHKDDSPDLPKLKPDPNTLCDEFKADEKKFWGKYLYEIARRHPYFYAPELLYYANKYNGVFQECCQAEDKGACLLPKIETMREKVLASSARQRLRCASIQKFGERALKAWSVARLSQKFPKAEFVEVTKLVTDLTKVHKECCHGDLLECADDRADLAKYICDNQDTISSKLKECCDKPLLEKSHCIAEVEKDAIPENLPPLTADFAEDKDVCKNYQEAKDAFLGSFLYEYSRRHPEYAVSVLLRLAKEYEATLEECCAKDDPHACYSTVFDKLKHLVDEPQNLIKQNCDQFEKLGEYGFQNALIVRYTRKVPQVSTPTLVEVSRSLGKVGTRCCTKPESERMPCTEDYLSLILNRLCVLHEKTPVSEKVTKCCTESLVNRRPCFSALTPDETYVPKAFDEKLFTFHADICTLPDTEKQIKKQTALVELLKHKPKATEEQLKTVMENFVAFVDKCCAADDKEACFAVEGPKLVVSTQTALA
Chain of Follistatin (Homo sapiens) (P19883 whole entry, looked up): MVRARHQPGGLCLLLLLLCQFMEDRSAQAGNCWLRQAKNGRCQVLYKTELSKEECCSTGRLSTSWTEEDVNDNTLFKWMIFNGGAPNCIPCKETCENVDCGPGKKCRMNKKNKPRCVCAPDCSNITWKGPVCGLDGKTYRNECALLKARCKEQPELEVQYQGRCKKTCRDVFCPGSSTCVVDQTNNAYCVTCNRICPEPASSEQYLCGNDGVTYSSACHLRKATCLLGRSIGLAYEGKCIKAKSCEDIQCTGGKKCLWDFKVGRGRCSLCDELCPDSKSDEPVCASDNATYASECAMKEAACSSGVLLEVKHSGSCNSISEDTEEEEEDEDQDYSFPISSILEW
Chain of Fibroblast growth factor 2 (Homo sapiens) (P09038 whole entry, looked up): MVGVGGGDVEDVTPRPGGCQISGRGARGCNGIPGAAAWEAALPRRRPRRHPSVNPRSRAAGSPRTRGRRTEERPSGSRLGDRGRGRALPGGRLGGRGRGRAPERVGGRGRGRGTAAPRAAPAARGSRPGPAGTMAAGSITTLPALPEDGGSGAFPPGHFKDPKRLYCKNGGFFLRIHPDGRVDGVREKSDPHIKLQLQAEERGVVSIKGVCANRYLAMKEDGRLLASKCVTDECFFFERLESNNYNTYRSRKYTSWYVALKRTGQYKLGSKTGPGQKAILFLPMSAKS
Chain of Focal adhesion kinase 1 (Homo sapiens) (Q05397 whole entry, looked up): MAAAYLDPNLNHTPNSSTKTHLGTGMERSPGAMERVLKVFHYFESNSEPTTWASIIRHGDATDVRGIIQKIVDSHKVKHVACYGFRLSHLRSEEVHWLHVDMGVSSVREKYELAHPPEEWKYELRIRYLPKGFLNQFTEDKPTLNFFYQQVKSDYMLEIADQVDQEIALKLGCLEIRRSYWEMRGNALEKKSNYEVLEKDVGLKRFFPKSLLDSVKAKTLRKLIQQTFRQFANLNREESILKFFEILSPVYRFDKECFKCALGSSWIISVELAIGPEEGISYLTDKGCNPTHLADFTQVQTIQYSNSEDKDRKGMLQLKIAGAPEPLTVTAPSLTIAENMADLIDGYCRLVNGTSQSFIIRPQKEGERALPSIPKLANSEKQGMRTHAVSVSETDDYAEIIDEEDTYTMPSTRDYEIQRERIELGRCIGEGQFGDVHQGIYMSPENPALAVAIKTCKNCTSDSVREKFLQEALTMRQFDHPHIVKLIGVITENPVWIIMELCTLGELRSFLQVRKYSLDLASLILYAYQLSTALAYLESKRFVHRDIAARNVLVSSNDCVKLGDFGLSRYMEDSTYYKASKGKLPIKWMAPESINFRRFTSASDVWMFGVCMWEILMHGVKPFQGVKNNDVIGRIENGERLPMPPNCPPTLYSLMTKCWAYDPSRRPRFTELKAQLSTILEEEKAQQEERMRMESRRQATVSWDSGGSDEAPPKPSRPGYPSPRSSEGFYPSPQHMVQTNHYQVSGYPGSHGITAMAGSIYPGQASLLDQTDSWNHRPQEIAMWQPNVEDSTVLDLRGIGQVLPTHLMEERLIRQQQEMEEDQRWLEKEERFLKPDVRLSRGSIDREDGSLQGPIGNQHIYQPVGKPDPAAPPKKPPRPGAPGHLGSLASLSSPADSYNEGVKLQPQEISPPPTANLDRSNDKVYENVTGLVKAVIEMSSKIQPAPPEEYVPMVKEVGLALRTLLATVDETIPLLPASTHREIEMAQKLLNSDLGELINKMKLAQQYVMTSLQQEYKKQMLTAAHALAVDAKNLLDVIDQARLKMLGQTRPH

Row | SMILES | composite z-score (Albumin (Bos taurus)) | composite Z-score [1] | composite z-score [2] | composite z-score [3] | composite z-score [4] | composite z-score [5] | composite z-score [6] | composite z-score (Sam68 (KHDRBS1)) | composite z-score [7] | composite z-score [8] | composite z-score [9] | composite z-score [10] | composite z-score [11] | composite z-score [12] | composite z-score [13] | composite z-score [14] | z-score [15] | composite z-score (Lefty1) | composite z-score [16] | z-score [17]
1 | C=CCOC(=O)[C@H]1[C@@H]2C(=O)O[C@@H](c3ccccc3)[C@@H](c3ccccc3)N2[C@@H](c2ccc(OCCOC(=O)[C@@H]3C[C@@H]4C(=O)N[C@@H](CCCCN(C)C)C(=O)N4[C@@H]3c3ccc(O)cc3)cc2)[C@]12C(=O)Nc1ccccc12 | -0.568 | 0.685 (inactive) | 0.137 | 0.0002 | 0.297 | 2.58 | 0.949 | 1.31 | 1.44 | 1.14 | 1.57 | 1.14 | 0.0515 | 0.503 | 1.38 | 1.48 | -1.49 | 1.54 | 0.382 | -3.27 (inactive)
2 | COC(=O)c1c(CC[C@@H](CO)NC(=O)N[C@H](Cn2cc(C3(O)CCCCC3)nn2)C(C)C)oc(C(C)=O)c1C(=O)OC | -0.471 | 0.183 (inactive) | 0.0282 | -0.0878 | 0.209 | 0.32 | -0.0003 | 1.14 | 0.513 | 1.16 | 1.56 | 0.737 | -0.0722 | 0.627 | 1.23 | 1.26 | 0.131 | 1.23 | 0.947 | -0.0595 (inactive)
3 | CCOC(=O)c1ccc(NC(=O)O[C@H]2[C@H](OC(=O)Nc3ccc4c(c3)OCO4)[C@@H](OC(=O)Nc3ccc4c(c3)OCO4)[C@@H](OC)O[C@@H]2CO)cc1 | 0.862 | 0.805 (inactive) | 0.291 | -0.0226 | 0.516 | 2.56 | 0.535 | 1.31 | 0.0612 | 1.14 | 2.28 | 1.22 | 0.891 | 0.992 | 1.26 | 1.12 | -1.05 | 0.793 | 1.16 | -7.83 (inactive)
4 | COc1ccc([Si](C)(C)[C@@H]2[C@@H](CCO)O[C@]3(C(=O)N(Cc4ccc(N5CCCCC5=O)cc4)c4ccccc43)[C@H]2C)cc1 | 0.116 | 0.385 (inactive) | 0.033 | -0.0515 | 0.304 | 0.828 | 0.503 | 1.31 | 0.507 | 1.12 | 2.21 | 1.14 | -0.0284 | 0.842 | 1.07 | 1.1 | 1.74 | 0.572 | 0.916 | -1.24 (inactive)
5 | COC(=O)[C@@]1(Cc2ccc(F)cc2)[C@H]2c3cc(C(=O)N4CCCC4)n(CCN4CNCC4=O)c3C[C@H]2CN1C(=O)c1ccccc1 | 0.975 | -0.476 (inactive) | 0.323 | -0.0345 | 0.766 | 3.18 | 0.197 | 0.592 | -0.834 | 0.63 | 2.44 | 1.24 | 0.922 | 1 | -0.0189 | -0.841 | -1.6 | -0.0252 | 1.01 | 2.51 (inactive)
6 | COc1ccc(-c2cc3c(c(CCc4ccccc4)n2)[Si](C(C)C)(C(C)C)OC3)cn1 | -0.0428 | 0.147 (inactive) | -0.152 | -0.169 | -0.173 | 0.132 | -0.376 | -0.296 | 0.105 | -0.0689 | 0.0933 | -0.765 | -0.192 | -0.284 | 0.323 | -0.025 | -0.585 | 0.496 | -0.289 | 1.17 (inactive)
7 | O=C1OCC=C[C@H]2OC34C=CCN(c5ccc(Cl)cc5)C(=O)[C@H]3N(CCO)C(=O)[C@@H]4[C@@H]12 (stereo not given in full) | -0.212 | 0.703 (inactive) | -0.306 | -0.211 | 0.903 | 2.81 | 0.0653 | -0.381 | -1.52 | -0.606 | 0.745 | -0.658 | -0.588 | -1.36 | -1.12 | -1.06 | 0.805 | -0.78 | -0.729 | -0.386 (inactive)
8 | [N-]=[N+]=NCc1ccccc1C[C@@]1(C(=O)N2CCCCC2)N=C(c2ccc(OCCCO)cc2)O[C@@H]1c1ccccc1 | 0.901 | 0.269 (inactive) | -0.102 | -0.299 | 0.606 | 1.28 | -0.0762 | 1.07 | -1.27 | 0.64 | 0.686 | 1.12 | 0.214 | 0.519 | 0.24 | 0.201 | 0.144 | -0.693 | 0.636 | -0.362 (inactive)
9 | COCCCNC(=O)[C@@]1(Cc2ccccc2N=[N+]=[N-])COC(c2ccc(OCCCO)cc2)=N1 | 0.538 | 0.889 (inactive) | 0.125 | -0.0928 | 0.31 | 2.27 | 0.398 | 1.05 | -0.938 | 1.1 | 1.47 | 1.22 | 0.614 | 0.967 | 0.773 | -0.186 | 0.961 | -0.351 | 0.976 | -2.1 (inactive)
10 | Cc1cc(C)cc(N2C(=O)CSC2c2cccc([N+](=O)[O-])c2)c1 (stereo not given) | 0.892 | 0.027 (inactive) | -0.0023 | -0.124 | 0.621 | 1.94 | 0.798 | 1.3 | 0.052 | 1.19 | 2.27 | 1.22 | 1.55 | 1.03 | 0.45 | 0.963 | 0.492 | 1.53 | 1.1 | -0.992 (inactive)
